Usually Inhibition stands for the percentage by which the read-out fell short of the control. A low value points to a weak effect.

The test system of the first assay is Plasmodium falciparum. In words: GSK_TCMDC: Inhibition of Plasmodium falciparum Dd2 in whole red blood cells, using parasite LDH activity as an index of growth. Test compounds present at 2uM. The class given is functional.
`COc1ccc(-c2nc(NC(=O)COc3ccc(C(C)=O)cc3)sc2C)cc1` registered an Inhibition of 58%.
For `CN1CCC(N2CCC(Oc3cccc(C(=O)NCCCC4CCCC4)c3)CC2)CC1`, the Inhibition turned out to be 48%.
The compound `COc1ccc(CN(C)CCOc2ccc(NC(=O)c3cccc4c(=O)c5cc(SC)ccc5[nH]c34)cc2)cc1OC` registered an Inhibition of 98%.
`CCC(CN1C(=O)C(c2ccccc2)(c2ccccc2)N=C1N)c1ccccc1.O=CO` (stereo not given) came in with an Inhibition of 98%.
`Cc1cc(Cl)ccc1NC(=O)Nc1ccc2nccc(N3CCN(C)CC3)c2c1` returned an Inhibition of 74%.

The next assay concerns HepG2. In words: GSK_TCMDC: Percent inhibition of human HepG2 cell line. Test compounds present at 10uM. The format is functional.
In turn, `Cc1ccc2[nH]c(Nc3ccc(Nc4nc5cc(C)ccc5[nH]4)c(C)c3)nc2c1` returned an Inhibition of 12%.
`COc1ccc(NC(=O)Nc2ccc(Nc3nc(C)cc(N(C)C)n3)cc2)cc1` came in with an Inhibition of 11%.
Consider `COc1ccc2nccc([C@@H](O)CN3CCC(NCc4ccc5scnc5c4)CC3)c2c1.O=C(O)C(=O)O`, for which the Inhibition was 17%.
Consider `Cc1cc(C(=O)Nc2ccc3c(c2)CCN3C2CCN(Cc3ccc(F)cc3Cl)C2)no1` (stereo not given), for which the Inhibition came out at 7%.
Turning to `CCn1cnc2c(N3CCCCS3(=O)=O)cc(C(=O)N[C@@H](Cc3ccccc3)[C@H](O)CNC3CCOCC3)cc21`, the Inhibition worked out at 7%.
In turn, `NCC1CCCN1Cc1cccc(-c2cccc(-c3nc4cc(F)ccc4[nH]3)c2)c1.O=C(O)C(F)(F)F` (stereo not given) gave an Inhibition of 10%.
`Clc1ccc(CNC2CCN(CC3CCCCC3)CC2)cc1.O=C(O)C(F)(F)F` came in with an Inhibition of 12%.
`CCCCCCCN(CCCCCCC)CCCC(=O)Nc1ccnc2ccc(OC)cc12.O=C(O)C(=O)O` had an Inhibition of 43%.
With `CCOc1ccccc1CCNC(C)Cc1ccc(C(=O)Nc2ccc(CC(C)NCCc3cccc(Cl)c3)cc2)cc1` (stereo not given), the Inhibition turned out to be 100%.
`O=C(NCCCCN1CCC(c2ccc3c(c2O)CCCC3)CC1)c1ccc(-c2ccc(Cl)cc2)cc1`: the Inhibition stood at 97%.
`O=C(O)C(F)(F)F.O=c1[nH]ccc2nc(N[C@@H]3CCNC3)nc(Nc3ccc4c(c3)S(=O)(=O)CC4)c12` came in with an Inhibition of 0%.
The compound `COc1ccccc1N1CCN(CCCCNC(=O)c2ccc(NC(=O)c3ccc(C(F)(F)F)cc3)cc2)CC1` displayed an Inhibition of 25%.
As for `Cc1cc(C(=O)NCc2ccc(-c3c(C)noc3C)cc2)n(-c2ccccc2)n1`, the Inhibition is given as 4%.
For `COc1cccc(CN2CCCN(Cc3cccc(NC(=O)c4ccc(Cl)c(Cl)c4)c3)CC2)c1.O=C(O)C(F)(F)F`, the Inhibition is 26%.
In the case of `COc1cc2c(cc1OC)-c1cc(=Nc3c(C)cc(C)cc3C)n(C)c(=O)n1CC2.Cl`, the Inhibition is recorded as 14%.
Regarding `Cc1cccc2nc(-c3ccc(-c4ccc(NC(=O)Nc5ccc(F)c(F)c5F)cc4)s3)[nH]c12`, the Inhibition was 58%.
Compound `CCc1cn2c3c(cc(C(=O)N[C@@H](Cc4ccccc4)[C@H](O)CNCc4ccccc4)cc13)N(C)S(=O)(=O)CC2.O=CO` registered an Inhibition of 3%.
The same measure, in the same setting: with `CN(Cc1cccc(O)c1)C1CCCN(c2cc(NC(=O)c3ccc(F)cc3)ccn2)C1.O=C(O)C(F)(F)F` (stereo not given) the figure was 8%; with `COc1ccc(CCN(C)CCCCNC(=O)c2ccc(NC(=O)c3ccc(Cl)cc3)cc2)c(OC)c1`, 12%; with `COc1cccc(NC(=O)N2CCOC(CCN3CCC4(CCc5ccccc54)CC3)(c3ccc(Cl)c(Cl)c3)C2)c1` (stereo not given), 97%.
`COc1ccc(OCC(=O)Nc2cc(-c3nc4ccccc4[nH]3)ccc2Cl)cc1` showed an Inhibition of 18%.
`CC(=O)Nc1ncc(C(=O)Nc2cccc(-c3cccc(-c4nc5cc(C(F)(F)F)ccc5[nH]4)c3)c2)s1`: the Inhibition turned out to be 76%.
`Cc1ccc(NC(=S)NC2CCN(CCCCCNC(=O)/C=C/c3ccc(Cl)c(Cl)c3)CC2)cc1Cl` returned an Inhibition of 45%.
On the same count and under the same terms, for `CN(C)CCN(Cc1ccccc1-c1ccc(CNCCc2ccccc2)cc1)C(=O)c1ccccc1.O=C(O)C(F)(F)F` the value was 81%; for `CN(C)S(=O)(=O)c1ccc(N2CCN(CCC3(c4cccc(F)c4)CCN(C(=O)C(C)(C)C)CC3)CC2)c2nonc12`, 8%.
On the same count and under the same terms, for `COc1cc(-c2cc(-c3ccc(S(C)(=O)=O)cc3)cnc2N)ccc1O` the value was 37%.
On the same count and under the same terms, with `C[C@@H]([C@@H](CCCCc1ccccc1)C(=O)N[C@H](C(=O)Nc1cccnc1)C(C)(C)C)N(O)C=O` the figure was 0%.
In the case of `COc1ccc2ncc(F)c(CCN3C[C@H](CNCc4cc(C#N)c5c(c4)OCCO5)[C@H](O)C3)c2n1.Cl`, the Inhibition is 7%.
Turning to `CCOc1c(C)cc(C(F)(F)F)cc1CNCCCNc1cc(=O)c2ccccc2[nH]1.Cl`, the Inhibition came out at 0%.
Same read-out and setting: with `O=C(Nc1cccc(-c2cccc(F)c2)c1)C1CCN(Cc2ccc(O)cc2)CC1` the figure was 13%; with `CC(C)CNCc1cccc(-c2cccc(CN(CCN(C)C)C(=O)NCCc3ccccc3)c2)c1.O=C(O)C(F)(F)F`, 84%; with `COc1cccc(Nc2nccc(NCC(O)c3cccc(C(F)(F)F)c3)n2)c1` (stereo not given), 6%.
`O=C(O)C(F)(F)F.O=[N+]([O-])c1cccc(CNC2CCN(Cc3ccc(-c4ccccc4)cc3)CC2)c1`: the Inhibition is 25%.
`COc1ccccc1N1CCN(C(C(=O)NCc2ccc3c(c2)OCO3)c2ccc3c(c2)OCCCO3)CC1` (stereo not given) yielded an Inhibition of 15%.
Still for that read-out and setting: with `COc1ccc(CNCc2ccc(-c3ccc(-c4nc5cccc(C)c5[nH]4)s3)cc2)cc1.O=C(O)C(F)(F)F` the figure was 54%; with `COc1ccc(-c2nc(NC(=O)COc3ccc(C(C)=O)cc3)sc2C)cc1`, 0%.
For the compound `CN1CCC(N2CCC(Oc3cccc(C(=O)NCCCC4CCCC4)c3)CC2)CC1`, the Inhibition worked out at 41%.
`COc1ccc(CN(C)CCOc2ccc(NC(=O)c3cccc4c(=O)c5cc(SC)ccc5[nH]c34)cc2)cc1OC` yielded an Inhibition of 67%.
Still for that read-out and setting: for `CCC(CN1C(=O)C(c2ccccc2)(c2ccccc2)N=C1N)c1ccccc1.O=CO` (stereo not given) the value was 11%; for `Cc1cc(Cl)ccc1NC(=O)Nc1ccc2nccc(N3CCN(C)CC3)c2c1`, 0%.

For the origin of these results see ChEMBL document CHEMBL1157539, “Thousands of chemical starting points for antimalarial lead identification” (Nature, 2010).
